Only some compounds are listed: those with a hit (about 2.9% of all), similar ones and a draw of the others.
KKLEB tox = cytotoxicity in KKLEB CF airway cells, primary screen, cytotoxicity control for CF NF-kB inhibitor project, cell-based, uHTS, fluorescence assay plates; 360,000 tested, 0.36% active; KKLEB CF airway cells viability, ATPlite luminescence, overnight; active compounds read low; cells stimulated with P. aeruginosa culture filtrate; AID 602141, 2011; activity change (cytotoxicity), % at 5 µM;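 active means corrected activity change at or below -50% at 5 µM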
Shn3 inh set2 = reduction of Shn3 3'UTR firefly luciferase signal, primary screen, Schnurri-3 inhibitor project, cell-based, Clone20 osteoblasts, set 2. inhibition, % at 12.5 µM. 360,000 tested, 0.52% active. AID 588674, 2011. Clone20 osteoblast Shn3 3'UTR firefly luciferase, 24 h;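 active means mean inhibition of at least 75% with every replicate also reaching 75%; inconclusive means mean inhibition at least 75% but some replicate below; inactive means mean inhibition below 75%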
MITF TRPM1 inh = inhibitors of MITF-dependent TRPM1 promoter reporter, primary screen, cell-based, SK-MEL-5, single point, luciferase | AID 488899, 2010 | inhibition, % at 12.5 µM | SK-MEL-5 TRPM1 promoter luciferase, 24 h | 330,000 tested, 0.83% active;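 active means mean inhibition across replicates of 60% or more, whatever share of single replicates reaches that level; inconclusive means some that reach 60%, reason not given; inactive means mean inhibition across replicates below 60%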
Peg3 promoter = Peg3 promoter-driven luciferase inhibitors, primary screen, cell-based, HeLa, luciferase luminescence; HeLa PEG-Prom luciferase reporter, overnight; AID 588405, 2011; 360,000 tested, 1.7% active; inhibition, % at 20 µM;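 active means inhibition of at least 50% at 20 µM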
CF NFkB inh = inhibitors of PAF-induced NF-kB signaling, primary screen, cell-based, GFP fluorescence, uHTS; KKLEB NF-kB-GFP reporter, GFP fluorescence overnight; inhibition, % at 5 µM; 360,000 tested, 0.86% active; AID 588850, 2011;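 active means at least 50% inhibition at 5 µM, scaled per plate between neutral and stimulator controls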;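 further: PAF is a Pseudomonas aeruginosa culture filtrate used as stimulus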
LMP1 NFkB inh = EBV LMP1-driven NF-kappaB luciferase reporter inhibitors, primary screen, cell-based, luminescence, single point. LMP1-induced NF-kappaB luciferase reporter cells. inhibition, % at 12.5 µM. 350,000 tested, 0.69% active. AID 504558, 2011; in the data active means inhibition above about 41%; inconclusive means no clear call, values can overlap the other calls
Hits are given with their value; i = inactive; ? = inconclusive; nt = no result given.

SMILES	KKLEB tox	Shn3 inh set2	MITF TRPM1 inh	Peg3 promoter	CF NFkB inh	LMP1 NFkB inh
COc1ccc(/C=C/CN2CCN(Cc3ccccc3)C(CCO)C2)cc1 (centres undefined)	i	i	i	i	i	51.2
Clc1ccc(/C=C/c2nc3ccccc3[nH]2)cc1	-73.8	i	i	i	i	i
CCn1c(SCC(=O)Nc2ccc(N3CCOCC3)cc2)nnc1C1CC1	i	i	i	i	i	i
NC1=NC(=O)/C(=C\c2cccnc2)S1	i	i	i	i	51.6	i
Cc1ccc(NC(=O)c2ccc(CN3CCN(C)CC3)cc2)cc1Nc1nccc(-c2cccnc2)n1	i	i	i	i	i	77
Cc1ccc(C(C)C)c(OCc2nn(CC(=O)c3ccc(OC(F)F)cc3)c3[n+]2CCCCC3)c1	i	i	102.3	105.4	i	i
C[C@H](CO)N1C[C@H](C)[C@@H](CN(C)S(=O)(=O)c2ccc(C#N)cc2)OCc2cn(nn2)CCCC1=O	i	i	nt	i	i	i
CN(C)c1nc(C=C(C#N)C#N)c(Cl)n1-c1ccc(F)cc1	-96	97	101	110	86	i
N=C1S/C(=C\c2ccccc2)C(=O)N1c1ccc(F)cc1	i	i	i	i	i	67
COc1cc2c3nnc(-c4ccc(F)cc4)c-3cn(Cc3cccc(C)c3)c2cc1OC	-76.8	i	nt	100.2	i	i
CC1(CO)CCCC1NCCNC1CCCC1(C)CO (centres undefined)	i	i	nt	i	i	nt
COc1ccccc1OCC(=O)N/N=C/c1c(O)ccc2ccccc12	i	i	i	62.5	i	i
Cc1nc2ccc(NC(=O)c3ccc(S(=O)(=O)N(C)c4ccccc4)cc3)cc2s1	i	i	i	67	i	i
Cc1ccccc1CS(=O)(=O)c1nnc([C@H](Cc2ccccc2)NC(=O)OC(C)(C)C)o1	i	95	83	104	72	i
O=C(CSc1nc2[nH]ncc2c(=O)n1-c1ccccc1)c1ccc2c(c1)OCCO2	i	i	i	56.5	i	i
CCc1c(C)nc2cc(-c3ccc(OC)c(OC)c3)nn2c1NCC1CC1	i	92.6	i	i	i	80.1
Cc1ccc(NC(=O)c2ccc(Cl)c(S(=O)(=O)Nc3c(C)n(C)n(-c4ccccc4)c3=O)c2)cc1Cl	i	i	i	i	i	i
CN(C(=O)CSc1nc2ccccc2c(=O)n1C)C1CCS(=O)(=O)C1 (centres undefined)	i	i	i	i	i	i
CC1(C(=O)NCC2CC2)CCN1C(=O)C1(c2ccccc2)CC1 (centres undefined)	i	i	nt	i	i	nt
CC(Nc1ccc(Br)cc1)C(=O)NC(=O)NC1CCCCC1 (centres undefined)	i	i	nt	i	i	i
OC(COc1ccc(OCC(O)CN2CCCCC2)cc1)CN1CCCCC1 (centres undefined)	i	i	i	i	i	i
COc1ccc(-c2cc(C#N)nc(Cl)n2)cc1	i	i	66	i	i	i
COC(=O)C1=C(C(=O)c2ccccc2)C(c2ccccc2)n2nnnc2N1 (centres undefined)	i	i	i	i	i	63
O=C(CSc1nc2[nH]ncc2c(=O)n1-c1ccccc1)NCCc1ccccc1	i	i	i	i	i	i
NC(N)=N/N=C/c1ccc(OCc2ccccc2Cl)cc1	i	i	i	102.8	i	i
SMILES	KKLEB tox	Shn3 inh set2	MITF TRPM1 inh	Peg3 promoter	CF NFkB inh	LMP1 NFkB inh
CCNC(=O)C1(C)CCN(C(=O)c2cccc(C#N)c2)C1 (centres undefined)	i	i	nt	i	i	nt
COc1ccc2nc(N=Nc3ccc(O)c4ccccc34)sc2c1	i	?	75	i	i	i
CCN(CC)c1ccc(/C=N/NC(=O)c2ccc3nc[nH]c3c2)c(O)c1	i	92	i	i	i	53
Cc1ccccc1-c1nc(CN2CCC(C(=O)NC3CCCCC3)CC2)c(C)o1	i	i	i	i	i	i
NC1=C(Cl)C(=O)c2ccccc2C1=O	i	i	95	i	60	i
Cc1ccc(-c2cc(NC=O)c3ncc(-c4cnn(C)c4)n3c2)cc1	i	i	nt	i	i	nt
COc1ccccc1CCC(=O)Nc1ccc(S(=O)(=O)Nc2ncccn2)cc1	i	i	nt	i	i	i
COc1cc(NC(=O)Nc2nc(C(N)C3CCCCC3)cs2)cc(OC)c1OC (centres undefined)	i	i	nt	i	i	nt
CC(=O)[C@H]1CC[C@H]2[C@@H]3CCC4=CC(=O)CC[C@]4(C)[C@H]3[C@H](O)C[C@]12C	i	i	i	i	i	i
CCC(=O)N1CCN(c2ccc(NC(=O)c3ccc([N+](=O)[O-])o3)cc2Cl)CC1	-58	96	87	114	86	i
Cc1sc2ncnc(N3CCC(C(=O)Nc4ccccc4C(C)(C)C)CC3)c2c1C	i	i	i	i	67.9	?
O=C(OCC1CCC=CO1)C1CCC=CO1 (centres undefined)	i	i	i	i	i	i
c1ccc(-c2ccc(-c3nc(-c4ccccn4)no3)cc2)cc1	-77.5	82.9	nt	96.8	i	83.4
Cc1cc(C)c(S(=O)(=O)Nc2nnc(CC(C)C)s2)c(C)c1	i	i	i	i	i	82
CC1=CN2C(=N)/C(=C/c3ccc([N+](=O)[O-])o3)C(=O)N=C2S1	i	93.6	88.6	107.2	51.3	i
O=C(Nc1ccccc1N1CCOCC1)c1ccc([N+](=O)[O-])s1	i	i	80.9	i	i	i
O=C(O)CCCCCN1C(=O)/C(=C/c2cn(-c3ccccc3)nc2-c2cccs2)SC1=S	i	i	i	i	68	i
CCCC(=O)N(Cc1cc(=O)[nH]c2ccccc12)c1cccc(C)c1	i	i	i	i	i	i
CCCN(C(=O)CSc1nnc(-c2ccc3c(c2)OCO3)o1)C1CCS(=O)(=O)C1 (centres undefined)	i	i	nt	i	i	i
CCCC(=O)N(Cc1cc(=O)[nH]c2ccccc12)c1ccc(OC)cc1	i	i	i	i	i	i
Cc1noc(C)c1S(=O)(=O)N(C)C[C@@H]1OCc2cnnn2CCCC(=O)N([C@@H](C)CO)C[C@H]1C	i	i	nt	i	i	i
Cc1ccc(-n2c(O)c(C=Nc3ccc4c(c3)OCO4)c3ccccc3c2=O)cc1C	i	i	i	i	i	i
Cc1cccc2cc(C#N)c(SCC(=O)N3CC(=O)Nc4ccccc43)nc12	i	i	65	i	i	i
O=C(CCc1ccccc1)NC(c1cccs1)c1cc(Cl)c2cccnc2c1O (centres undefined)	i	i	i	i	i	54
Nc1c(N(CCC2=CCCCC2)C(=O)COc2ccc([N+](=O)[O-])cc2)c(=O)[nH]c(=O)n1Cc1ccccc1	i	i	i	84	i	i
CC(CCC(C)C(C)(C)C)[C@@H]1CC[C@H]2C3C[C@H](OS(O)(=S)=S)[C@H]4C[C@H](OS(O)(=S)=S)[C@@H](OS(O)(=S)=S)C[C@]4(C)[C@H]3CC[C@]12C (stereo partly drawn) (tested in a mixture with another compound)	i	i	i	58	i	i
